ssDAF12 agonist: activators of S. stercoralis DAF-12 nuclear receptor | HEK293 ssDAF-12/GRIP1 lit1-tk-luc reporter, luminescence; % of 3 µM dafachronic acid response | AID 652126 | actives 1% (n = 370,000) | activation, % at 6.8 µM;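 active = activation above the mean over all tested compounds plus 3 SD, cut at about 0.9% in these data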;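 also: 0% = DMSO-only wells and 100% = 3 µM delta7-dafachronic acid wells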
hgDAF-12 ag: agonists of H. glycines DAF-12 nuclear receptor; HEK293 GAL4-hgDAF12 UAS-luciferase reporter, agonist luminescence; normalized to butyrate control; activation, % at 6.8 µM; actives 1.8% (n = 370,000);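 active = activation above a cutoff set at the mean of all screened compounds plus 3 SD, cut at about 10% in these data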;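 also: 0% = DMSO wells and 100% = sodium butyrate wells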
DAX1 inh-1: inhibitors of DAX1 repression of SF-1 activated StAR promoter; HEK293T StAR-luciferase reporter, SF-1/DAX-1 repression relief; inhibition, % at 6.8 µM; actives 1.1% (n = 370,000); AID 652010;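 active = inhibition above the mean over all tested compounds plus 3 SD, cut at about 3.6% in these data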;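 also: 0% = DAX-1 cells with DMSO and 100% = cells lacking DAX-1 with DMSO; higher inhibition means more luminescence from relief of DAX-1 repression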
hcDAF-12 act: activators of H. contortus DAF-12 nuclear receptor; HEK293 hcDAF-12 lit1-tk-luc reporter, luminescence; 0% DMSO, 100% Δ7-dafachronic acid; activation, % at 6.8 µM; actives 1.4% (n = 370,000);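 active = activation above the mean of all tested compounds plus 3 SD, cut at about 5.5% in these data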;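 also: 100% = response to 3 µM Δ7-dafachronic acid high control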
SMARCA2 activ: activators of SMARCA2 function. MG213 cells, MMTV-luciferase reporter, dexamethasone, overnight. activation, % at 9.1 µM. actives 1% (n = 370,000). AID 652017; in the data active = activation above about 7.8%;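 also: 0% = vehicle wells and 100% = reference activator wells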
DAX1 inh-2: NR0B1 (DAX1) inhibition; P51843; inhibition, % at 6.75 µM; HEK293 Gal4-DAX1 luciferase reporter, luminescence; actives 0.99% (n = 340,000);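 active = inhibition above the mean over all tested compounds plus 3 SD, cut at about 4.2% in these data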;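 also: 0% = DAX1-transfected cells with DMSO and 100% = empty-vector control cells with DMSO; inhibition shows as a rise in luminescence from relieved DAX1 repression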
Target sequence (P51843 207-470 limits assumed): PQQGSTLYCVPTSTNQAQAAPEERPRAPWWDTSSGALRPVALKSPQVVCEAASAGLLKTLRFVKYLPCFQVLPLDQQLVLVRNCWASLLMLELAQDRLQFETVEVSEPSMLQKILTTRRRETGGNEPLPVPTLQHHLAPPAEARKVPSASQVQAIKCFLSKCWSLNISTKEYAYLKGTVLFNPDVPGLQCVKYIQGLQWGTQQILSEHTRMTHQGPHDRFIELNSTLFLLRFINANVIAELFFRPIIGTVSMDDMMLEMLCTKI
SMARCA2 act conf: confirmation of SMARCA2 (BRM) function activators | actives 30% (n = 3,500) | MG213 cells, MMTV-luciferase with dexamethasone, luminescence, overnight; MG213 cells expressing E1A, Rb sequestered; DMSO wells 0%, reference activator 100% | activation, % at 9.1 µM | AID 652260 | shares compounds with SMARCA2 activ;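 active = activation above its plate's cutoff, the mean activation of tested wells plus 3 SD, cut at about 7.9% in these data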
VP16 Luc act: activates GAL4-VP16 luciferase, flagging SMARCA2 activator hits; shares compounds with SMARCA2 activ; HEK293 GAL4-VP16 pG5luc reporter, luciferase luminescence; scaled: DMSO wells 0%, SAHA wells 100%; activation, % at 9.1 µM; actives 41% (n = 3,500); AID 686939;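 active = activation above the solvent-only control well mean plus 3 SD, averaged across control plates, cut at about 5.2% in these data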
* hit, by the source's call. This is a sample that favours compounds with a hit; in the whole collection about 4.8% have one here.

For O=C(Nc1ccccc1C(=O)Nc1ccccc1)c1ccccc1Br the results were ssDAF12 agonist 0, hgDAF-12 ag -1, DAX1 inh-1 -1, hcDAF-12 act 0, SMARCA2 activ -3 and DAX1 inh-2 0.
CCOC(=O)c1cc(=O)n(-c2ccc(Cl)cc2C)[nH]1 was read as ssDAF12 agonist -1, hgDAF-12 ag 3, DAX1 inh-1 0, hcDAF-12 act -1, SMARCA2 activ 0 and DAX1 inh-2 0.
`O=C(NNC(=S)Nc1ccccc1)c1ccccc1[N+](=O)[O-]` gave ssDAF12 agonist 0, hgDAF-12 ag 6, DAX1 inh-1 2, hcDAF-12 act 2, SMARCA2 activ 6 and DAX1 inh-2 4.
`CCCCNC(=S)Nc1ccc([N+](=O)[O-])cc1` gave ssDAF12 agonist -1, hgDAF-12 ag 2, DAX1 inh-1 0, hcDAF-12 act -2, SMARCA2 activ -2 and DAX1 inh-2 -1.
Screening O=C(Cc1cccc(NC(=O)C2CCN(C(=O)C3CC3)CC2)c1)Nc1cccc(C(=O)N2CCOCC2)c1 returned ssDAF12 agonist -1, hgDAF-12 ag 9, DAX1 inh-1 1, hcDAF-12 act 0, SMARCA2 activ -2 and DAX1 inh-2 -1.
For CNc1cccc(-c2ccc(C(=O)N3CCOCC3)cc2)n1 the results were ssDAF12 agonist 0, hgDAF-12 ag 5, DAX1 inh-1 2, hcDAF-12 act 1, SMARCA2 activ 10*, SMARCA2 act conf 8 and VP16 Luc act 0.
For COc1ccc(NC(=S)N(CCc2c(C)[nH]c3ccccc23)Cc2cccnc2)cc1 the results were ssDAF12 agonist -2, hgDAF-12 ag 0, DAX1 inh-1 1, hcDAF-12 act -4, SMARCA2 activ 9.1*, DAX1 inh-2 0, SMARCA2 act conf -2 and VP16 Luc act 0.
COc1cc(/C=N/N=C2/NC(=O)C(Cc3ccccc3)S2)ccc1O (configuration not stated) was read as ssDAF12 agonist -2, hgDAF-12 ag 4, DAX1 inh-1 1, hcDAF-12 act -1, SMARCA2 activ 9.0*, DAX1 inh-2 1, SMARCA2 act conf 6 and VP16 Luc act 5.3*.
`CCCCCCN1C[C@@H](O)[C@H](n2cc(-c3ccc(F)cc3)nn2)C[C@@H]1c1ccc(OC)cc1` gave ssDAF12 agonist 0, hgDAF-12 ag 0, DAX1 inh-1 1, hcDAF-12 act -2, SMARCA2 activ 1 and DAX1 inh-2 2.
For C/C(=N\NC(=O)c1ccc(NS(=O)(=O)c2cccs2)cc1)c1ccc(Cl)cc1 the results were ssDAF12 agonist -1, hgDAF-12 ag 7, DAX1 inh-1 0, hcDAF-12 act -1, SMARCA2 activ 9.1*, DAX1 inh-2 0, SMARCA2 act conf 3 and VP16 Luc act 0.
For COc1ccc(S(=O)(=O)N2CCN(C(=O)Cc3cccs3)CC2)cc1 the results were ssDAF12 agonist -1, hgDAF-12 ag 0, DAX1 inh-1 0, hcDAF-12 act 2, SMARCA2 activ 9.5*, DAX1 inh-2 1, SMARCA2 act conf 0 and VP16 Luc act 1.
`O=[N+]([O-])c1cc(O)c2ncccc2c1` gave ssDAF12 agonist -1, hgDAF-12 ag -3, DAX1 inh-1 -1, hcDAF-12 act 1, SMARCA2 activ 21*, SMARCA2 act conf 1 and VP16 Luc act 2.
For COc1ccc(NC(=O)COC(=O)c2cc(OC)c(OC)c(OC)c2)c([N+](=O)[O-])c1 the results were ssDAF12 agonist 0, hgDAF-12 ag 1, DAX1 inh-1 0, hcDAF-12 act 0, SMARCA2 activ 1 and DAX1 inh-2 -1.
`CC1(c2ccc3ccccc3c2)NC(=O)N(CC(=O)NCc2cccs2)C1=O` (configuration not stated) gave ssDAF12 agonist -1, hgDAF-12 ag 0, DAX1 inh-1 0, hcDAF-12 act -2, SMARCA2 activ 9.6*, DAX1 inh-2 1, SMARCA2 act conf 0 and VP16 Luc act 1.
CCc1ccc(NC(=O)CNC(=O)Cn2ccc3ccccc3c2=O)cc1 was read as ssDAF12 agonist -1, hgDAF-12 ag -2, DAX1 inh-1 0, hcDAF-12 act 2, SMARCA2 activ 9.1*, DAX1 inh-2 -1, SMARCA2 act conf 0 and VP16 Luc act 2.
Screening COC(=O)c1cccc(C23CC4(C2)[C@H](CN(Cc2ccc(C(F)(F)F)cc2)[C@@H]4c2ccccc2)C3c2ccccc2)c1 (some centres not stated) returned DAX1 inh-2 0.
Screening CC1(C(=O)NS(=O)(=O)c2cccc(Cl)c2)CCN1C(=O)CC1CCCCC1 (configuration not stated) returned ssDAF12 agonist -1, hgDAF-12 ag -1, DAX1 inh-1 1, hcDAF-12 act 2 and SMARCA2 activ -3.
COc1cccc(-c2nn3c(-c4ccccn4)nnc3s2)c1 was read as ssDAF12 agonist -2, hgDAF-12 ag -2, DAX1 inh-1 -1, hcDAF-12 act -1, SMARCA2 activ 8.7*, DAX1 inh-2 -1, SMARCA2 act conf 3 and VP16 Luc act 1.
Screening COc1ccc(C(=O)N/C(=C\c2ccc(Cl)cc2)C(=O)NCC2CCCO2)cc1 (configuration not stated) returned ssDAF12 agonist -1, hgDAF-12 ag -2, DAX1 inh-1 1, hcDAF-12 act 0, SMARCA2 activ 0 and DAX1 inh-2 0.
For CCCn1c(C)cc(C(=O)Cn2nnc3ccccc3c2=O)c1C the results were ssDAF12 agonist 0, hgDAF-12 ag 12*, DAX1 inh-1 3, hcDAF-12 act 3, SMARCA2 activ 9.1*, DAX1 inh-2 1, SMARCA2 act conf 10* and VP16 Luc act 7.3*.
For Cc1ccc(-c2noc(CN3CCOCC3)n2)cc1 the results were ssDAF12 agonist -1, hgDAF-12 ag 8, DAX1 inh-1 1, hcDAF-12 act 2, SMARCA2 activ 5 and DAX1 inh-2 2.
For O=C1OC(/C(=C\Nc2ccc(F)cc2F)[N+](=O)[O-])c2ccccc21 (configuration not stated) the results were ssDAF12 agonist -1, hgDAF-12 ag 0, DAX1 inh-1 -1, hcDAF-12 act 0, SMARCA2 activ 13*, DAX1 inh-2 0, SMARCA2 act conf 3 and VP16 Luc act 2.
For Cc1ccc(C)n1-n1c(C)nc2sc(-c3ccccc3)cc2c1=O the results were ssDAF12 agonist -1, hgDAF-12 ag 5, DAX1 inh-1 -1, hcDAF-12 act -1, SMARCA2 activ 3 and DAX1 inh-2 0.
